Experimental data: PubChem BioAssay (NCATS)
Values without a mark were called inactive. Inconclusive results are not listed. A call without a number means that no potency is given here. Calls of active or inactive are those of the source. Unless noted, the call rests on the fitted dose curve; in most records, active means well fitted curve in the direction sought with a large enough effect; inconclusive means small, poorly fitted or top-dose-only effect, or another doubt; inactive means no such curve, though single readings can be large; an effect the other way counts as inactive or inconclusive.

What was measured:
[1] = molecular target: Cytochrome P450 1A2 (Homo sapiens) (UniProt P05177); assay: p450-cyp1a2 (AID 410; calls by dose curve; further: potency means the concentration at half of the fitted maximal effect)
Cytochrome P450 1A2 (Homo sapiens), sequence (P05177 whole entry, looked up): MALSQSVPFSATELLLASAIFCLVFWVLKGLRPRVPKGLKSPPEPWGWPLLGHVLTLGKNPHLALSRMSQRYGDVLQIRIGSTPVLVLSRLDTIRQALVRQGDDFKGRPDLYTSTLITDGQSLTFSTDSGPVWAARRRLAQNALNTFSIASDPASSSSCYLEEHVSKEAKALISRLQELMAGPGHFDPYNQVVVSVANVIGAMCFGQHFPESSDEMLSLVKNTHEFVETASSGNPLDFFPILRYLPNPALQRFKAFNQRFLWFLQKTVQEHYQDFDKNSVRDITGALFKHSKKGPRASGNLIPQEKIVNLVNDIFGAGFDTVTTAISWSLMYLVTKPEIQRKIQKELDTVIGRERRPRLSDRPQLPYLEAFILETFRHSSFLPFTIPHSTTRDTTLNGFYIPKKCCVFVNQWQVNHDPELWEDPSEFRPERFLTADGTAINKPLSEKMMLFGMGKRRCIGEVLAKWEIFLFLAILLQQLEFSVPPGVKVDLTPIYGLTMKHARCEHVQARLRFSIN
Procedure, shortened: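 Human CYP1A2 (20nM) demethylated Luciferin-ME at its Km (100uM) in 100mM KPO4. After 10 min compound preincubation, NADPH regeneration ran the reaction 60 min at room temperature. Luciferin was read by luminescence, normalized to 57 uM furafylline.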

[2] = molecular target: Mitogen-activated protein kinase 10 (Mus musculus) (UniProt Q61831); assay: JNK3 AlphaScreen Assay (AID 530; active means well fitted curve in either direction with a large enough effect, not every such curve was filed as active;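 further: kinase came from lysate of stimulated human HepG2 cells; signal reports phosphorylation of biotinylated GST-cJun 1-79 at Ser73 with 10 µM ATP; series mostly up to about 57 µM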)
Procedure, shortened: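 qHTS format: compounds tested as titrations against IL-1beta/TNF-alpha-activated HepG2 lysate JNK3 with biotin-GST-cJun substrate and 10 uM ATP at room temperature. Loss of anti-phospho-cJun AlphaScreen signal indicates inhibition.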

[3] = molecular target: 3',5'-cyclic-AMP phosphodiesterase 4B (Homo sapiens) (UniProt Q07343); assay: qHTS Assay for Inhibitors of PDE-IV (AID 607; active means well fitted activation curve with a large enough effect in the main read-out, with a control signal flat, not every such curve was filed as active)
3',5'-cyclic-AMP phosphodiesterase 4B (Homo sapiens), sequence (Q07343 whole entry, looked up): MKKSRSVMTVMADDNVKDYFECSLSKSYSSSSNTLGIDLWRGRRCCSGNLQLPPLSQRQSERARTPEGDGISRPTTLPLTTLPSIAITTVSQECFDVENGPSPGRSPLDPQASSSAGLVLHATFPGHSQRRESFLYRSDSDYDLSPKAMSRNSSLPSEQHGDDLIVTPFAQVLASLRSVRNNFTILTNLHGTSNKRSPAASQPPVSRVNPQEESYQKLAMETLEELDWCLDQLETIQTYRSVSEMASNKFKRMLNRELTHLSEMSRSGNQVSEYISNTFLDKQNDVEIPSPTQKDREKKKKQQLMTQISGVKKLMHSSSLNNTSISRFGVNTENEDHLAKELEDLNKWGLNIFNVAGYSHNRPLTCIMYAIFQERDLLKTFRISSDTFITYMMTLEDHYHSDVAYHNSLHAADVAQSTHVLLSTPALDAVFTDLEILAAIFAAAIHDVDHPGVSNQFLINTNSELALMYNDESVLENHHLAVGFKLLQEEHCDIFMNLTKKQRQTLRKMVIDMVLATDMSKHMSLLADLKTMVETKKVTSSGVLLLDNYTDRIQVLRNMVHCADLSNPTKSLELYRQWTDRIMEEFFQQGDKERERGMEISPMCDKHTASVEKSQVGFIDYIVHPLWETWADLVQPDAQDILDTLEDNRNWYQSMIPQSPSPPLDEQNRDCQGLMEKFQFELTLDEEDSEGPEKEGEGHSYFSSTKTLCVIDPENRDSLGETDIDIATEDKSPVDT
Procedure, shortened: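 HEK293 ACTOne cells with CNG channel (1000/well), endogenous PDE4; membrane potential dye, compounds up to 22.9 uM final. Fluorescence Ex 535/Em 590; RO 20-1724 (100 uM final) as reference.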

[4] = molecular target: Cytochrome P450 2C9 (Homo sapiens) (UniProt P11712); assay: qHTS Assay for Inhibitors and Substrates of Cytochrome P450 2C9 (AID 883); further: nearly all actives have a fitted effect of over 60% in size; further: potency means the concentration at half of the fitted maximal effect
Cytochrome P450 2C9 (Homo sapiens), sequence (P11712 whole entry, looked up): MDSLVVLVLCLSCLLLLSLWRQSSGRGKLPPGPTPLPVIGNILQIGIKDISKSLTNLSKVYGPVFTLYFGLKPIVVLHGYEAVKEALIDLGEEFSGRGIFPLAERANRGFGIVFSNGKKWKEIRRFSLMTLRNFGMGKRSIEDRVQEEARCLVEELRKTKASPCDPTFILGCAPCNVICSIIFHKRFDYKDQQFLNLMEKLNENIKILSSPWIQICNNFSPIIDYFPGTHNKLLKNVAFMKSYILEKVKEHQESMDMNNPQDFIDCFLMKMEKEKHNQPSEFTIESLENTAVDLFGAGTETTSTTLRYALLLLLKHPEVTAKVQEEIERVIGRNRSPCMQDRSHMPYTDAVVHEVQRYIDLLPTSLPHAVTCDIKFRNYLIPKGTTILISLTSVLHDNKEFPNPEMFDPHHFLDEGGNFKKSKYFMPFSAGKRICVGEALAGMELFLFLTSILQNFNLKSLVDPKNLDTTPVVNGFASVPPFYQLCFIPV
Procedure, shortened: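 Signal: luciferase luminescence reporting luciferin produced by CYP2C9. Conditions: 10nM enzyme, Luciferin-H 100uM at KM, 25mM KPO4, 37C, 60 min NADPH-driven reaction. Reference: 57uM sulphaphenazole as 100% inhibition.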

[5] = molecular target: Cytochrome P450 3A4 (Homo sapiens) (UniProt P08684); assay: qHTS Assay for Inhibitors and Substrates of Cytochrome P450 3A4 (AID 884); further: potency means the concentration at half of the fitted maximal effect; nearly all actives have a fitted effect of over 50% in size
Cytochrome P450 3A4 (Homo sapiens), sequence (P08684 whole entry, looked up): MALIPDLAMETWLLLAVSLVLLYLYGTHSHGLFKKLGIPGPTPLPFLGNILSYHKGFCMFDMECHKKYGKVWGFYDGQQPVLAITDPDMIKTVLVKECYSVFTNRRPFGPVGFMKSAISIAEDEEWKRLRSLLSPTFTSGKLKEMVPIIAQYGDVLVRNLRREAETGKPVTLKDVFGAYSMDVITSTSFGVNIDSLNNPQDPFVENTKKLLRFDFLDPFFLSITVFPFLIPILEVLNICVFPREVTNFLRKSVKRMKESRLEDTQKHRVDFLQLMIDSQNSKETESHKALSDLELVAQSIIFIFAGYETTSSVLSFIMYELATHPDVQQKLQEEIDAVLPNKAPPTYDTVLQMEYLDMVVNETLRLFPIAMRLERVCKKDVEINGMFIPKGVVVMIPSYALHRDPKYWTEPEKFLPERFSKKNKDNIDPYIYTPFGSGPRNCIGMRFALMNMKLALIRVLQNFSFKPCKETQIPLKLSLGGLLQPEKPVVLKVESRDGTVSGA
Procedure, shortened: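 20 nM human CYP3A4 with 25 uM Luciferin-PPXE (at KM) in 200 mM KPO4, preincubated 10 min with compound; NADPH regeneration started a 60 min RT reaction. Luciferin detected by luminescence, normalized to 57 uM ketoconazole as full inhibition.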

[6] = molecular target: Cytochrome P450 3A4 (Homo sapiens) (UniProt P08684); assay: qHTS Assay for Activators of Cytochrome P450 3A4 (AID 885); further: nearly all actives have a fitted effect of over 65% in size
Procedure, shortened: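 Human CYP3A4 (20 nM) with Luciferin-PPXE at 25 uM (its KM) in 200 mM KPO4; 10 min compound preincubation, then NADPH regeneration and 60 min reaction at RT. Luciferin read by luminescence; normalized to 57 uM ketoconazole full inhibition.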

[7] = molecular target: Cytochrome P450 2C19 (Homo sapiens) (UniProt P33261); assay: qHTS Assay for Inhibitors and Substrates of Cytochrome P450 2C19 (AID 899); further: nearly all actives have a fitted effect of over 60% in size; further: potency means the concentration at half of the fitted maximal effect
Cytochrome P450 2C19 (Homo sapiens), sequence (P33261 whole entry, looked up): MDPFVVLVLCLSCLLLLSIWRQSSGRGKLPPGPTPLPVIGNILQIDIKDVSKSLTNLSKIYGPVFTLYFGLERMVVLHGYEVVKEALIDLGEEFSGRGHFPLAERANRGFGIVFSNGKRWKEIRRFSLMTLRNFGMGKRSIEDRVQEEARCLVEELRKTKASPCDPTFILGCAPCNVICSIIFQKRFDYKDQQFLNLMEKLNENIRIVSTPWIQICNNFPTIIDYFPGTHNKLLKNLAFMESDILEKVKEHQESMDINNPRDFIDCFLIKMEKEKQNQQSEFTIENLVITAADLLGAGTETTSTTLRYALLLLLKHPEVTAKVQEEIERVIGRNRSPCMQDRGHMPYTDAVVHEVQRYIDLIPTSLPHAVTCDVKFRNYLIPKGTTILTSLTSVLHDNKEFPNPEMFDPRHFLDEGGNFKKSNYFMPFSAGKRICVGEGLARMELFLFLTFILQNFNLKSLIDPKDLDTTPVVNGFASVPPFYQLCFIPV
Procedure, shortened: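 Signal comes from luciferase acting on luciferin released by CYP2C19-mediated hydroxylation of Luciferin-H EGE, 10uM (KM). Assay mix: 5nM enzyme, 50mM KPO4; 60 min at 37C with NADPH regeneration. Data normalized against 57uM ketoconazole.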

[8] = molecular target: Cytochrome P450 2D6 (Homo sapiens) (UniProt P10635); assay: qHTS Assay for Inhibitors and Substrates of Cytochrome P450 2D6 (AID 891); further: nearly all actives have a fitted effect of over 60% in size; further: potency means the concentration at half of the fitted maximal effect
Cytochrome P450 2D6 (Homo sapiens), sequence (P10635 whole entry, looked up): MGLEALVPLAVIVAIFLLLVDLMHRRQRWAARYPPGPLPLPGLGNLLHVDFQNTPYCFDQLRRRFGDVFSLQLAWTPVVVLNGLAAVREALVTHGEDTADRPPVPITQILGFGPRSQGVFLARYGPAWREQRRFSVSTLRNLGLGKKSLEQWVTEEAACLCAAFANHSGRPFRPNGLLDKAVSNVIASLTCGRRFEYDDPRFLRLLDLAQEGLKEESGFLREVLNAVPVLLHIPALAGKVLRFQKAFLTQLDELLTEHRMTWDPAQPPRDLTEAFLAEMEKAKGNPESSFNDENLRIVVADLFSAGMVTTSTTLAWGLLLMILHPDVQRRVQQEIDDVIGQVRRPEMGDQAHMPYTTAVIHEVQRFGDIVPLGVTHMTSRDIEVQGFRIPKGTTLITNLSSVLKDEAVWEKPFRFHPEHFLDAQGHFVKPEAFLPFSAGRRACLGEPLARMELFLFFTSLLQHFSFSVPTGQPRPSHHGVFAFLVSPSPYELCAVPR
Procedure, shortened: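 Human CYP2D6 (5 nM) with 30 uM Luciferin-ME EGE (at Km) in 100 mM KPO4, compound preincubated 10 min, then NADPH regeneration system for 60 min at room temperature. Luciferin read by luminescence; normalized to 1.43 uM quinidine.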

SMILES	Potency [1]	Potency [2]	Potency [3]	Potency [4]	Potency [5]	Potency [6]	Potency [7]	Potency [8]
COC(=O)[C@@]1(Cc2ccc(F)cc2)[C@H]2c3cc(C(=O)N(C)C)n(Cc4ccc(Cl)c(C(F)(F)F)c4)c3C[C@H]2CN1C(=O)c1ccccc1	15.8 µM (active)	inactive	inactive	3.98 µM (active)	2 µM (active)	inactive		
O=C(Nc1ccc2ccccc2c1)[C@H]1C[C@@H]1[C@H](NP(=O)(c1ccccc1)c1ccccc1)c1ccccc1	10 µM (active)	inactive	inactive	3.16 µM (active)	2.51 µM (active)	inactive	3.16 µM (active)	
C[C@@H](C(=O)NCc1cccc2ccccc12)[C@H]1C[C@]1(C)[C@H](NC(=O)OCc1ccccc1)c1ccccc1	25.1 µM (active)	inactive	inactive	3.16 µM (active)	0.398 µM (active)	inactive	2.51 µM (active)	
CC1=C(C(=O)OCc2ccccc2)C(c2ccccc2)NC(=O)N1CCCCCC(=O)O (stereo not drawn)	20 µM (active)	inactive	inactive					
COC(=O)[C@@]1(Cc2ccc(F)cc2)[C@H]2c3cc(C(=O)N4CCCC4)n(Cc4ccc(OC(F)(F)F)cc4)c3C[C@H]2CN1C(=O)c1ccccc1	inactive	inactive	inactive	6.31 µM (active)	2.51 µM (active)	inactive		
CCCc1cc2c(n1Cc1cc(F)cc(F)c1)C(C)C1CN(C(=O)c3ccccc3)C(C)(C(=O)OC)C21 (stereo not drawn)	inactive	inactive	inactive	6.31 µM (active)	3.16 µM (active)	inactive		
C[C@@H](C(=O)NCCc1c[nH]c2ccccc12)[C@@H]1C[C@@]1(C)[C@@H](NC(=O)OCc1ccccc1)c1ccccc1	12.6 µM (active)	inactive	inactive	2.51 µM (active)	3.16 µM (active)	inactive	0.794 µM (active)	
C[C@@H](C(=O)Nc1ccc2ccccc2c1)[C@H]1C[C@]1(C)[C@H](NP(=O)(c1ccccc1)c1ccccc1)c1ccccc1	10 µM (active)	inactive	inactive	3.16 µM (active)	2 µM (active)	inactive		0.794 µM (active)
COC(=O)[C@@]1(Cc2ccc(F)cc2)[C@H]2c3cc(C(=O)N(C)C)n(C)c3C[C@H]2CN1C(=O)c1ccccc1	31.6 µM (active)	inactive	inactive					
CCC#CCOCC(=O)Nc1ccccc1	25.1 µM (active)	inactive	inactive					
CCCC/C=C/C(NC(=O)c1ccc(-c2ccccc2)cc1)c1ccccc1 (stereo not drawn)	15.8 µM (active)	inactive	inactive					
CC(Cc1ccccc1)C(=O)NCc1ccccn1 (stereo not drawn)	15.8 µM (active)	inactive	inactive					
COC(=O)[C@@]1(Cc2ccc(F)cc2)[C@H]2c3cc(C(=O)N4CCCC4)n(CCO)c3C[C@H]2CN1C(=O)c1ccccc1	25.1 µM (active)	inactive	inactive					
COC(=O)[C@@]1(Cc2ccc(OC)cc2)[C@H]2c3cc(C(=O)N4CCCC4)n(Cc4c(CO)[nH]cc(C)c4=O)c3C[C@H]2CN1C(=O)c1ccccc1	25.1 µM (active)	inactive	inactive					
CC1(C)S[C@@H]2[C@@H](NC(=O)[C@@H](N)c3ccccc3)C(=O)N2[C@H]1C(=O)O	inactive	inactive	inactive					
COC(=O)[C@@]1(Cc2ccccc2)[C@H]2c3cc(C(=O)N4CCCC4)n(Cc4ccc(C(F)(F)F)nc4)c3C[C@H]2CN1C(=O)c1ccccc1	inactive	inactive	inactive	5.01 µM (active)	3.16 µM (active)	inactive		
COC(=O)[C@@]1(Cc2ccccc2)[C@H]2c3cc(C(=O)N(C)C)n(Cc4ccsc4Br)c3C[C@H]2CN1C(=O)c1ccccc1	inactive	inactive	inactive	3.98 µM (active)	1.58 µM (active)	inactive	2 µM (active)	

SMILES	Potency [1]	Potency [2]	Potency [3]	Potency [4]	Potency [5]	Potency [6]	Potency [7]	Potency [8]
C[C@@H](C(=O)Nc1ccc2ccccc2c1)[C@@H]1C[C@@]1(C)[C@@H](NS(=O)(=O)c1ccc2ccccc2c1)c1ccccc1	10 µM (active)	inactive	inactive	inactive		inactive		
C[C@@H](C(=O)Nc1ccc2ccccc2c1)[C@@H]1C[C@@]1(C)[C@@H](NS(=O)(=O)c1ccc(-c2ccccc2)cc1)c1ccccc1	12.6 µM (active)	inactive	inactive					
COC(=O)[C@@]1(Cc2ccc(F)cc2)[C@H]2c3cc(C(=O)N(C)C)n(Cc4cccc5ccccc45)c3C[C@H]2CN1C(=O)c1ccccc1	6.31 µM (active)	inactive	inactive					
COC(=O)[C@@]1(Cc2ccc(OC)cc2)[C@H]2c3cc(C(=O)N4CCCC4)n(CCc4c[nH]c5ccc(O)cc45)c3C[C@H]2CN1C(=O)c1ccccc1	inactive	inactive	inactive	3.16 µM (active)	1.58 µM (active)	inactive		
COC(=O)[C@@]1(Cc2ccc(OC)cc2)[C@H]2c3cc(C(=O)N4CCCC4)n(CCc4c[nH]c5cc(F)ccc45)c3C[C@H]2CN1C(=O)c1ccccc1	39.8 µM (active)	inactive	inactive	3.16 µM (active)	1.26 µM (active)	inactive		
Cc1cc(C(=O)N[C@@H](c2ccccc2)[C@]2(C)C[C@H]2[C@@H](C)C(=O)Nc2ccc3ccccc3c2)n(C)n1	12.6 µM (active)	inactive	inactive	3.98 µM (active)	0.794 µM (active)	inactive		
CC1=C(C(=O)OCc2ccccc2)C(c2ccc3ccccc3c2)NC(=O)N1CCCCCC(=O)O (stereo not drawn)	20 µM (active)	inactive	inactive	7.94 µM (active)		inactive		
COC(=O)[C@@]1(Cc2ccccc2)[C@H]2c3cc(C(=O)N4CCCC4)n(CCc4ccccn4)c3C[C@H]2CN1C(=O)c1ccccc1	inactive	inactive	inactive		2 µM (active)	inactive		
Cc1cc(CNC(=O)[C@H]2C[C@@H]2[C@H](NP(=O)(c2ccccc2)c2ccccc2)c2ccccc2)nn1C	inactive	inactive	inactive		2.51 µM (active)	inactive		
COC(=O)[C@@]1(Cc2ccc(OC)cc2)[C@H]2c3cc(C(=O)N4CCCC4)n(CCn4cc([N+](=O)[O-])nc4C)c3C[C@H]2CN1C(=O)c1ccccc1	inactive	inactive	inactive		3.98 µM (active)	inactive		
COC(=O)[C@@]1(Cc2ccc(F)cc2)[C@H]2c3cc(C(=O)N(C)C)n(CCCNc4ccc(C(F)(F)F)cc4Cl)c3C[C@H]2CN1C(=O)c1ccccc1	inactive	inactive	inactive		1.58 µM (active)	inactive		
COC(=O)[C@@]1(Cc2ccccc2)[C@H]2c3cc(C(=O)N4CCCC4)n(Cc4c(CO)[nH]cc(C)c4=O)c3C[C@H]2CN1C(=O)c1ccccc1	5.01 µM (active)	inactive	inactive		2.51 µM (active)	inactive		
C[C@@H](C(=O)Nc1ccc2ccccc2c1)[C@@H]1C[C@@]1(C)[C@@H](N)c1ccccc1	15.8 µM (active)	inactive	inactive		7.94 µM (active)	inactive		
NCCC[C@@H](CC(=O)N[C@@H]1CCNC[C@H]1C(=O)N[C@H](CC(=O)N[C@@H](CCC(=O)O)CC(=O)O)Cc1ccccc1)NC(=O)C[C@H](CO)NC(=O)[C@@H]1CCCC[C@H]1N	inactive	inactive	inactive	inactive			inactive	inactive
COC(=O)[C@@]1(Cc2ccc(F)cc2)[C@@H]2[C@@H](CC(=O)[C@H]2CC(=O)C(=O)N(C)C)CN1C(=O)c1ccccc1	inactive	inactive	inactive		6.31 µM (active)	inactive		
COC(=O)[C@@]1(Cc2ccc(F)cc2)[C@H]2c3cc(C(=O)N(C)C)n(Cc4c(CO)[nH]cc(C)c4=O)c3C[C@H]2CN1C(=O)c1ccccc1	25.1 µM (active)	inactive	inactive		1.58 µM (active)	inactive		
